Experimental data: ChEMBL document CHEMBL4513216, “Probing the Open Global Health Chemical Diversity Library for Multistage-Active Starting Points for Next-Generation Antimalarials” (ACS Infect Dis, 2020)
Screen size: about 65,000 compounds; about 2,100 (3.2%) showed an effect of 50% or more. The median lay at about -52%. The entries come from a sample that favours strong results as a whole.

Each compound was assayed on Plasmodium falciparum (assay: Screen against P. falciparum Asexual Blood Stage (ABS), at 5uM). Settings: tested at 5 uM.
Assay type: functional, Dd2

| SMILES | INHIBITION |
| --- | --- |
| CC(C)[C@H](N)C(=O)N1CCSc2ccccc2C1 | 73.7% |
| C[C@@H]1CN(C2CCN(c3ccccc3F)CC2)CC[C@]1(C)O | 87.7% |
| O=C([C@@H]1CC[C@@H]2[C@@H](CCN2Cc2ccncc2)O1)N1CCCCO1 | -84.8% |
| Cc1nc(CN)cc(N2CCC(O)(c3ccc(Cl)cc3)CC2)n1 | 72.2% |
| CC(C)N(C)C(=O)C1CCC2(CCNCC2)O1 (stereo not drawn) | -214% |
| CCc1[nH]c(C2(N)CCCC2)nc(=O)c1C | -32.3% |
| COc1cccc(-n2ccc3nc(N4CCCC4)ncc3c2=O)c1 | 91.7% |
| CN1CC[C@H](N(Cc2ccccc2)CC2CC2)C[C@H](O)C1 | 80.8% |
| O=C(CCc1nccs1)N1CCC(C(=O)O)(c2ccccc2)CC1 | -56.3% |
| C[C@H]1CN2C[C@H](O)CC2CN1Cc1ccncc1 (stereo partly drawn) | -85.4% |
| Cc1cc(N2CCCC2c2cccnc2)nc(C)n1 (stereo not drawn) | -10.2% |
| CN(C)CCN1CCO[C@H]2CN(Cc3ccccn3)C[C@H]21 | 11.1% |
| CN(C)C(=O)C1OC2(CCNCC2)c2ccccc21 (stereo not drawn) | -73% |
| CN1CCN(C[C@H]2OC[C@@H]3CCN(Cc4ccsc4)C[C@@H]32)CC1 | 77.7% |
| CCc1ccc(C2c3nc[nH]c3CCN2Cc2nccn2CC)nc1 (stereo not drawn) | 90.1% |
| Cc1cc(C)n2nc(C(=O)N[C@H]3C[C@H]4CN(C)CCN4C3)cc2n1 | -13.9% |
| Cc1cnn(CC(C)NCc2ccc(C#N)cc2F)c1 (stereo not drawn) | -84.2% |
| CC1CN(C)CCN1C(=O)COc1cccc(Oc2ccccn2)c1 (stereo not drawn) | -65.8% |
| O=C1CO[C@@H]2CNC[C@H]2N1CC1CC1 | -97.4% |
| O=C(CC[C@@H]1CCCN2CCCC[C@H]12)NCCc1cc(O)ncn1 | -119% |
| O=C1CO[C@@H]2CN(C3CCOCC3)C[C@H]2N1Cc1ccncc1 | -24.5% |
| Cc1cc(C)c(CNc2ncnc3ccccc23)c(=O)[nH]1 | 14.5% |
| c1ccc(O[C@@H]2CC[C@H]3[C@H]2OCCN3CC2CCOCC2)nc1 | -83.6% |
| CC(C)N1CCCCC1c1nc(N(C)C)ncc1I (stereo not drawn) | 72% |
| Cc1nn(CCNC(C)Cn2ccnc2)c(C)c1Cl (stereo not drawn) | 0.358% |
| O=C(Cc1ccccc1)N1CCN(CC(O)c2ccc(F)cc2)CC1 (stereo not drawn) | -118% |

| SMILES | INHIBITION |
| --- | --- |
| Cc1nc(-c2ccccc2F)sc1C(=O)N1CCC(=O)CC1 | -67.5% |
| CCCN1CCN(Cc2nccn2CC)C(C)C1 (stereo not drawn) | -101% |
| O[C@@H]1C[C@H]2CN(Cc3ccsc3)[C@@H](Cc3ccccc3)CN2C1 | 71.6% |
| Cc1[nH]c2c(F)cccc2c1CC(=O)N1CCN(C2CCSCC2)CC1 | -8.93% |
| O=C(CCc1cscn1)N1CCC(C(=O)O)(c2ccccc2)CC1 | -11.5% |
| CCc1cc(CNCc2ccccc2N(C)C2CCN(C)CC2)on1 | 74.5% |
| COc1ccccc1OCCCN(C)c1cc(C)nc(N)n1 | 73.5% |
| OCCN1CCC(F)(F)C2(CCN(c3cccnc3)C2)C1 (stereo not drawn) | -46.2% |
| CCCS(=O)(=O)N1CCOC2(CCCN(Cc3ccccn3)C2)C1 (stereo not drawn) | -21.2% |
| Cc1nc(NCC2CC2)nc2c1COCC21CCNC1 (stereo not drawn) | -88.5% |
| CCN1CCN(Cc2nc(C)no2)CC1 | -11.7% |
| CCC(O)Cn1cc(C2=CCN(Cc3cc(O)nc(C)n3)CC2)cn1 (stereo not drawn) | -24.6% |
| Cc1c(Cl)c(C(=O)N2CC(c3cccnc3)C2)nn1C | -53.6% |
| Cn1ccnc1CN1CC[C@H]2CO[C@H](CNc3ncccn3)[C@H]2C1 | -52.6% |
| CN1CCN(S(=O)(=O)c2ccccc2)Cc2cccnc21 | -41.3% |
| CN(Cc1cc2cc(F)ccc2[nH]1)c1cc(C2CCCNC2)ncn1 (stereo not drawn) | 84.2% |
| Cc1cccc(CN2CCN3C[C@H](Oc4cccnc4)C[C@H]3C2)n1 | -91.1% |
| Cc1cccc(CN2CCC3(CCN(c4cccnc4)C3=O)C2)n1 (stereo not drawn) | -18.3% |
| CCCNCc1ccc(-c2cc(N)nc3[nH]ccc23)cc1 | 72.3% |
| CC1(C)CN(C(CNC2=NCCN2)c2ccc(Cl)cc2)CCO1 (stereo not drawn) | 83% |
| O=C(c1cn(Cc2ccccc2)c2ncccc12)N1CCCCC1 | -11.9% |
| CC(C)N1CCc2c(CN(C)Cc3ccco3)cncc2C1 | -16.1% |
| c1cncc(C(Cn2cnnc2)N2CCOCC2)c1 (stereo not drawn) | -88.3% |
| CCc1noc(C)c1C(=O)NCC(c1ccc(C)cc1)N(C)C (stereo not drawn) | 71.4% |
| COCCNC1(c2ccc(Cl)cc2)CCOCC1 | 65.6% |
| CC(NC1CCCC1)c1ccccc1-n1cccn1 (stereo not drawn) | 81% |

| SMILES | INHIBITION |
| --- | --- |
| COc1ccc(C(=O)C2CCCN(Cc3ccncc3)C2)cc1OC (stereo not drawn) | -128% |
| c1coc(-c2nc(CNC3CCC4(CCNCC4)CC3)no2)c1 | 73.4% |
| CN1C[C@H](NC(=O)c2cscn2)[C@@H]2OCCC[C@@H]21 | -18.5% |
| CC(C)N1CCCC(Cc2nccnc2Cl)CC1 (stereo not drawn) | -7.14% |
| Cc1c(C(=O)O)nnn1Cc1cccc(C(F)(F)F)c1 | -66.5% |
| c1ccc2nc(CN3CCCC3c3noc(C4CC4)n3)ccc2c1 (stereo not drawn) | 72.7% |
| CSCC(=O)NS(=O)(=O)c1ccc(C#N)c(C(F)(F)F)c1 | -52.2% |
| CC(C)CNC(=O)N1C[C@@H]2CCCN[C@@H]2C1 | -5.1% |
| CC(C)CC(=O)N1CCC2(CC1)OCCO2 | -80.4% |
| Cc1ccccc1OCC(=O)N1CCN(C2CCOC2=O)CC1 (stereo not drawn) | -28.3% |
| O=C(c1cc(-n2cccc2)ccc1Cl)N1CCC2(CC1)OCCO2 | -6.62% |
| O=S1(=O)NCC2(CCN(Cc3ccc(Cl)s3)C2)Oc2ncccc21 (stereo not drawn) | -56.7% |
| Cc1ncc(CN2CCN(C(=O)N(C)C)[C@@H]3CS(=O)(=O)C[C@@H]32)cn1 | -106% |
| CC(C)S(=O)(=O)N1C[C@@H](c2ccccc2)[C@H]2[C@H]1CCCCCN2C | 20.4% |
| Cc1cccc(CN2CCC3(CCCN(CC(=O)N(C)C)C3)C2)n1 (stereo not drawn) | -47.6% |
| Cc1nc(C)c(CC(=O)N2CCCN(CC3CC3)C(C(C)C)C2)c(=O)[nH]1 (stereo not drawn) | -23.8% |
| N[C@H]1CN(CCOc2ccc(F)cc2)C[C@@H]1C1CC1 | 76.5% |
| CCN1CCN(C(=O)Cc2ccc(S(=O)(=O)C(F)F)cc2)CC1 | -124% |
| Cc1cc(Br)cnc1NCCN1CCC(N(C)C)CC1 | 89.1% |
| CN(Cc1ccco1)[C@@H]1CN(Cc2ccsc2)C[C@@H]2CCCO[C@@H]21 | 76% |
| CN1CCN2C(=O)N(C3CCCCC3)C[C@H]2C1 | -52.1% |
| Cc1cnc(N2CCN3C[C@H](OCc4ccccn4)C[C@H]3C2)nc1 | -24.1% |
| CNC(=O)c1cn(C(C)(C)C)c2ncccc12 | -148% |
| O=C1CC[C@@H]2[C@@H](CCN2Cc2ccncc2)N1c1ccccc1 | -11.8% |
| CO[C@H]1COCCN(Cc2c[nH]c3ccccc23)C1 | -48.4% |
| CCOCC(O)CN1CCN(C(=O)Cc2ccc3c(c2)CCO3)CC1 (stereo not drawn) | -3.91% |

| SMILES | INHIBITION |
| --- | --- |
| Cc1ncsc1CN1CC[C@H]2C[C@H](c3ccncn3)O[C@@H]2C1 | -37.3% |
| O=C(O)[C@]12CCCN(C3CCOC3)C[C@H]1CN(c1ncccn1)C2 (stereo partly drawn) | -128% |
| CS(=O)(=O)NC[C@H]1OC[C@@H]2CN(Cc3cccnc3)CC[C@@H]21 | -58.6% |
| O=C(c1[nH]nc(C2CC2)c1Cl)N1CCN(S(=O)(=O)c2ccccc2)CC1 | 75.8% |
| Cc1ccc(Sc2ccc(CN3CCC4(CCCNC4=O)C3)o2)cc1 (stereo not drawn) | 73.1% |
| c1cnc(NC[C@H]2OC[C@@H]3CCN(Cc4ccsc4)C[C@@H]32)nc1 | -30.5% |
| COCCN1C(=O)C2(CCN(CC3CC3)CC2)c2ccccc21 | -18% |
| Cc1ccccc1CN(CCN(C)C)Cc1ccc(S(C)(=O)=O)cc1 | 80.4% |
| Cc1nc(Nc2ccc(Cl)cn2)sc1C(=O)NCCCN1CCCCC1 | 81.4% |
| CC(C)Nc1cc(-c2c[nH]nc2C2CCN(C(=O)C3CCC3)C2)ccn1 (stereo not drawn) | 83.7% |
| Cn1cc(CN2CC[C@]3(C[C@H](Oc4ccccn4)CO3)C2)cn1 | -20.3% |
| CCc1cnc(N)nc1NCCCn1cc(Cl)cn1 | 84.5% |
| CC(C)=CCN1C[C@@H]2CC[C@H]1CN(S(=O)(=O)c1cccnc1)C2 | -10.7% |
| CC(C)N1CCC2(CCCN(c3nccc(C(F)(F)F)n3)C2)CC1 | 81.9% |
| CC(NCC1CCN(CCO)CC1)c1cccc(Cl)c1 (stereo not drawn) | 84.8% |
| CN(Cc1cccnc1)[C@@H]1CN(CC2CC2)[C@@H]2CCCO[C@H]12 | -1.12% |
| COc1cccc(CN2CCC(c3nn(CCN)c4nccnc34)C2)c1 (stereo not drawn) | 89.1% |
| Cc1ccc(N2C[C@@H]3OCCN(Cc4c(C)noc4C)[C@@H]3C2)nn1 | 6.3% |
| CN1CCCC(Cc2nccnc2Cl)CC1 (stereo not drawn) | 5.74% |
| CCCc1cc(N2CCC(NCCc3ccc(O)cc3)CC2)nc(C)n1 | 82.1% |
| CCN1CCN(c2ccc(F)cc2C(C)NCc2cscn2)CC1 (stereo not drawn) | 81.1% |
| CCc1ccc(CN2C[C@H](OC)[C@H]3COC[C@H]32)o1 | -53% |
| Cc1cccc(CN2CC[C@@H]3[C@@H]2CCN3C(=O)c2ccoc2C)n1 | -77.9% |
| CN(C)C[C@H]1C[C@@H]2CN(Cc3ccco3)C[C@@H]2O1 | 38.9% |
| Clc1ccccc1-c1cc(CNc2ncnc3c2CCNCC3)no1 | 80.3% |
